Measurements reported in PubChem BioAssay AID1259336 (Sattelle Laboratory, UCL Respiratory, Division of Medicine, …, 2017).
A number with no mark means an inactive call. Activity calls are given as the source filed them. Cut-off read from the data, not from the text of the source: active = log2 fold change growth below about -1.8; inactive = the rest.

Assay: anthelmintic activity against nematode growth – whole organism, log2 fold change (AID 1259336);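 note: growth scored by imaging after five days at 20 °C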
Details: C. elegans growth, anthelmintic screen; active compounds read low

Structure (SMILES) | log2 fold change growth
O=C(c1ccco1)N(CCCn1ccnc1)c1nc2c(Cl)cccc2s1 | -2.18 (active)
Cc1cc(C(=O)Nc2cnn(Cc3ccc(Cl)cc3Cl)c2)no1 | 0.545
O=C(CCC1CCCCC1)Nc1cccc(-c2nnc(-c3ccco3)o2)c1 | 0.147
O=C(Nc1ccccc1-c1nc2c(C(=O)O)cccc2o1)c1ccccc1 | -0.0236
COc1ccc(S(=O)(=O)Nc2ccc(CN3CCN(C(=O)c4cccc(C#N)c4)CC3)cc2)cc1 | 0.00585
Cc1cc(NC(=O)c2ccc(S(=O)(=O)N(Cc3ccccc3)C(C)C)cc2)no1 | -0.0868
CC1(O)CC(c2nc(-c3ccc4ccc(-c5ccccc5)nc4c3)c3c(N)nccn23)C1 (stereo not drawn) | -0.23
Cc1nc(-c2ccccn2)nc(N2CC[C@H](Cc3ccccc3)C2)c1Cl | -1.52
CC[C@H](Sc1nc2ccccc2o1)C(=O)Nc1nnc(C)s1 | 0.272
CN1CCN(CCCOc2ncc(Nc3ncc(-c4ccc(C(F)(F)F)c(F)c4)nc3C(N)=O)cn2)CC1 | -0.568
COc1ccc(-c2nc(-c3cccc(NC(=O)Cc4ccc(F)cc4)c3)no2)cc1OC | -0.107
CCc1nc2ccc(Cl)cn2c1C(=O)NCc1ccc(N2CCC(c3ccc(OC(F)(F)F)cc3)CC2)cc1 | -0.0431
COC(=O)c1ccc(F)cc1NS(=O)(=O)c1cccc(-c2cnn(Cc3ccccc3)c2)c1 | -0.413
CCNC(=O)[C@H](C)Nc1nc(-c2cccnc2)nc2sc(C)c(C)c12 | 0.136
CN1CCN(S(=O)(=O)c2ccc(-c3ccc4c(Nc5ccc6n[nH]nc6c5)ccnc4c3)cc2)CC1 | -0.667
Cc1ccc(NC(=O)c2cc(S(=O)(=O)NC(C)(C)C)ccc2C)nc1 | 0.26
Cc1nnc(NC(=O)c2cn(-c3ccccc3)nc2-c2ccccc2C)o1 | -0.302
Cc1[nH]c2ccccc2c1[C@H](c1cccs1)N1CCN(C)CC1 | -0.0891
COc1ccc(O[C@@H](C)C(=O)Nc2ccc(Cl)cc2C)cc1 | 0.539

Structure (SMILES) | log2 fold change growth
O=C(C1CCN(c2nnnn2-c2ccccc2)CC1)N1CCc2ccccc2C1 | -0.288
O=C(NC1CCCCC1)N1CCN(Cc2ccc3c(c2)OCO3)CC1 | -0.153
COc1cccc2c(C)nc(N=C(N)N)nc12 | 0.0276
CC(C)n1nc(-c2cc3c(Cl)cccc3[nH]2)c2c(N)ncnc21 | -2.56 (active)
c1cc(C2=NCCN2)cc(-c2cc(-c3ccc(C4=NCCN4)cc3)no2)c1 | 0.193
Nc1ncnc2c1ncn2C[C@@H](O)[C@@H](O)C(=O)O | -0.0899
OC[C@H]1O[C@@H](n2c3ccc(Cl)cc3c3c(-c4cc5ccccc5o4)ncnc32)C(O)[C@H]1O (stereo partly drawn) | -0.877
Cc1nc(-c2cccc(NCc3ccccc3)c2)[nH]c1C | 0.123
C[C@]1(COc2ccc(N3CCC(Oc4ccc(OC(F)(F)F)cc4)CC3)cc2)Cn2cc([N+](=O)[O-])nc2O1 | 0.162
COc1ccc(C2(C(=O)Nc3ccc(Br)cc3)CCCC2)cc1 | -0.749
CCC(=O)Nc1ccccc1C(=O)Nc1ccccn1 | 0.194
NCCC[C@@](N)(C(=O)O)C(F)F | 0.109
Cc1[nH]n2c(=O)c3c(nc2c1-c1ccc(Cl)cc1)CCCC3 | -0.182
c1ccc(-c2nc(NC3CCCCC3)cc(C3CC3)n2)nc1 | -0.0356
Cc1ccc2c(c1C)NC(=O)[C@]21NN=C(c2ccccc2)S1 | -0.355
Cc1cnc(CCNC(=O)c2cc(-c3ccc(Cl)cc3)cs2)[nH]1 | -0.147
c1ccc(Oc2ccc(-c3cc(C4CCOCC4)[nH]n3)cc2)cc1 | -0.254
CCCS(=O)(=O)N1CCC(CO)(Cc2ccccc2C(F)(F)F)CC1 | 0.357
CC(=O)NC[C@@H]1CN(c2ccc(N3CCOCC3)c(F)c2)C(=O)O1 | -0.257
